The record followed here is PubChem BioAssay AID1851 (National Center for Advancing Translational Sciences (NCATS), 2009).

Where “and” joins values, the source holds several entries; their conditions need not be identical. Equal values may be shown once. Hit rate of the full screen: of about 16,000 compounds, about 5,800 (36%) were called active. Inconclusive results (about 23%) are left out. This is one part of the list. Unmarked numbers belong to inactive results. Calls come from the whole dose curve; as a rule, active = well fitted curve in the direction sought with a large enough effect; inconclusive = small, poorly fitted or top-dose-only effect, or effect the other way; inactive = no such curve, though single readings can be large or run the other way.
% is set by controls: 0 for no effect and ±100 for the full control effect.

Sequence of Cytochrome P450 2C19 (Homo sapiens) (P33261 whole entry, looked up): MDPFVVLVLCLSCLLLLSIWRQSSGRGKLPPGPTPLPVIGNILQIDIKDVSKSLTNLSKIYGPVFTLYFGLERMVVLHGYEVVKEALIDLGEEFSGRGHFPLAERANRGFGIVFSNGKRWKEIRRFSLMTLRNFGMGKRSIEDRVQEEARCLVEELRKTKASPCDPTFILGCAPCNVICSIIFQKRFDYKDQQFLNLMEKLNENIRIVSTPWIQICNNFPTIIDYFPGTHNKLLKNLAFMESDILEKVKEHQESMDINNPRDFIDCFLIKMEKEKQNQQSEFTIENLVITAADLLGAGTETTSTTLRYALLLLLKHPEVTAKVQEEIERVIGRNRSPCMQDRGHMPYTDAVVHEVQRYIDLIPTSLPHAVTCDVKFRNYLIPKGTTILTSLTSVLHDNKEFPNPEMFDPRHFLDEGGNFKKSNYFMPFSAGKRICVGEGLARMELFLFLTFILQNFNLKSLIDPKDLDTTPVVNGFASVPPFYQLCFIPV

The test addresses Cytochrome P450 2C19 (Homo sapiens) (UniProt P33261). The experiment in a line: Cytochrome panel assay with activity outcomes. To be noted: recombinant CYP, pro-luciferin dealkylation, luminescence, p450-cyp2c19; series mostly up to 57.1 µM; activity, negative = inhibition: at the top concentration.
On to `Nc1ccc(N=Nc2c(S(=O)(=O)O)cc3ccccc3c2S(=O)(=O)O)cc1`, for which the activity, negative = inhibition was 1.46% [at 11.4 µM]. For `CC(C)(C)c1cc2c(O)c(c1)Cc1cc(C(C)(C)C)cc(c1O)Cc1cc(C(C)(C)C)cc(c1O)Cc1cc(C(C)(C)C)cc(c1O)Cc1cc(C(C)(C)C)cc(c1O)Cc1cc(C(C)(C)C)cc(c1O)Cc1cc(C(C)(C)C)cc(c1O)Cc1cc(C(C)(C)C)cc(c1O)C2`, the activity, negative = inhibition is -8.28% [at 11.4 µM]. One may read the AC50 as the midpoint of the concentration-response curve, whichever way the signal moves. Regarding `CN(C)S(=O)(=O)c1cc([N+](=O)[O-])ccc1N1CCCCCC1`, the AC50 is 5010 nM (active).

With `Cc1cc2c(c(=O)o1)[C@@H](O)[C@H]1O[C@@H]1C2=O`, the “activity, negative = inhibition” value was -1.32% [at 11.4 µM].

As to `O=C(Nc1cc(Sc2ccccn2)cc([N+](=O)[O-])c1)c1ccc(Cl)cc1`, the AC50 is 3160 nM (active). As for `CC(NC(=O)c1ccc(N2CCCC2=O)cc1)c1ccccc1` (stereo not given), the “activity, negative = inhibition” value was 0.679%. As for `COc1ccc(O[C@H]2C=C[C@@H](c3ccccc3)O[C@H]2COC(=O)CC/C(C)=N/OCC[C@@H]2C=C[C@H](OC(C)=O)[C@H](COC(C)=O)O2)cc1`, the AC50 was 398 nM (active). For `Cc1cc2c(nc1C)CCCN2C[C@H](O)CN1CCCc2nc(-c3ccc(Br)cc3)ccc21`, the activity, negative = inhibition is -41.3% [at 11.4 µM] and -36.7% [at 11.4 µM]. `O=C(c1cccc(F)c1)N1CCC2(CC1)CCN(c1ccccc1)CC2`: the “activity, negative = inhibition” value was -28.2%.

Consider `O=S(=O)(c1ccccc1)c1cnc(-c2cccnc2)nc1-c1ccc(Cl)cc1Cl`, for which the AC50 was 5010 nM (active). In the case of `Cc1ccc(S(=O)(=O)Nc2ccccc2C(=O)c2ccc(C)c(C)c2)cc1`, the “activity, negative = inhibition” value was 30.1% [at 11.4 µM]. As for `COc1ccccc1CNc1ncncc1-c1ccccc1C`, the AC50 was 3980 nM (active). Turning to `O=c1c(-c2ccccc2)nc2cnc(N3CCOCC3)nc2n1C[C@H]1CCCO1`, the “activity, negative = inhibition” value is -4.21%. For `CN1CCc2c(c3ccccc3n2C)C1`, the “activity, negative = inhibition” value is 1.73%.

On to `COCCn1c(=O)c(C)nc2cnc(N(C)C)nc21`, for which the AC50 entry is “inactive”. For the compound `O=C(OCc1cccc(F)c1)c1ccc2c(c1)-c1ccccc1C2=O`, the AC50 is 11200 nM (active). For `CCOC(=O)N/N=C1/C[C@@H](O)[C@@H](O)[C@@H]2[C@@H]3C(=O)N(Cc4ccc5c(c4)OCO5)C(=O)[C@H]3CC[C@H]12`, the activity, negative = inhibition was -2.19% [at 11.4 µM]. With `COc1ccc(-c2nnc(SCc3cccc(C)c3)n2N)cc1`, the AC50 is 2510 nM (active). `O=S(=O)(NCCCCCCc1ccccc1)c1cccc2c(Cl)cccc12`: the AC50 is 1000 nM (active). Same read-out and setting: with `CS(=O)(=O)c1nc(-c2ccccc2)cc(-c2ccccc2)c1C#N` the figure was 794 nM (active).

As to `CC(C)(C)N1C(=O)[C@H]2[C@H]3[C@H](O)[C@H](O)C/C(=N/NC(=O)OCc4ccccc4)[C@H]3CC[C@@H]2C1=O`, the activity, negative = inhibition was 41% [at 11.4 µM]. Take `NC(=O)/C(=C\c1ccncc1)c1cccc2ccccc12`: the AC50 was 2510 nM (active). As for `COc1ccc(O[C@H]2C=C[C@@H](c3ccccc3)O[C@H]2COC(=O)N2CCCCC2)cc1`, the AC50 was 501 nM (active). For `Cc1c(Cl)cccc1NC(=O)c1ccc(-n2ccnc2)nc1`, the AC50 was 44.7 nM (active). On to `COC(=O)N1CCC2(CCCN(c3ccc(-c4ccccc4)cc3)C2)CC1`, for which the “activity, negative = inhibition” value was -24.4%.

For `CSc1nc(C)cc(SC(C(C)=O)C(=O)Nc2ccccc2)n1` (stereo not given), the “activity, negative = inhibition” value was -50.3%. Still for that read-out and setting: to `CCCN(CCC)S(=O)(=O)c1ccc(C(=O)O)cc1` belongs 15.8% [at 25.6 µM]. For `Nc1ccc(S(=O)(=O)Nc2cnc3ccccc3n2)cc1`, the AC50 entry was “inactive”. Regarding `COc1ccc(O[C@H]2C=C[C@@H](c3ccccc3)O[C@H]2CO/N=C2/[C@H]3O[C@@H]3[C@@H](O)[C@H]3[C@H]2CCn2c(=O)n(-c4ccccc4)c(=O)n23)cc1`, the AC50 is 2510 nM (active). Regarding `O=C(O)[C@@H]1CCCN1Cc1cc2ccccc2c2ccccc12`, the activity, negative = inhibition was 31.6% [at 11.4 µM]. `CCn1c(SCc2cccc(C)c2)nnc1-c1ccccc1`: the AC50 was 501 nM (active). On the same count and under the same terms, to `O=C(COc1ccc2ccccc2c1)Nc1ccc(Cc2ccncc2)cc1` belongs 178 nM (active). Consider `COC(=O)N1CCC2(CC1)CN(c1ccccn1)C2`, for which the “activity, negative = inhibition” value was -43.9%. For the compound `CC(C)CNC(=O)CCCc1c[nH]c2ccccc12`, the AC50 is 2240 nM (active). Same read-out and setting: to `CN(Cc1ccco1)c1ncnc2ccc(-c3cccc(NS(C)(=O)=O)c3)cc12` belongs 7940 nM (active); to `C=CCSc1nc2ccccc2c(=O)n1Cc1ccco1`, 1000 nM (active). Take `C[C@@H]1O[C@H]2C3=C(C(=O)[C@H]4O[C@@H]4[C@H]3O)[C@@H]1[C@@H]1[C@@H](C)OC=C3[C@H](O)[C@H]4O[C@@H]4/C(=N\OCc4ccccc4)[C@]312`: the AC50 was 631 nM (active). As for `CO[C@@H]1/C=C\CC(=O)N[C@@H](C)C(=O)OC[C@@H](OC)[C@H](C)/C=C\CC(=O)OC[C@H]1C`, the activity, negative = inhibition is -30.6% [at 11.4 µM]. On the same count and under the same terms, to `C[N+](C)(C)CCCSc1nc2ccccc2[nH]1` belongs 32.5% [at 11.4 µM]; to `COc1ccc(NC(=O)C2c3cc(OC)c(OC)cc3C(=O)N(C)C2c2cccnc2)cc1OC` (stereo not given), -13.1%. Still for that read-out and setting: with `Cn1c(=O)c2[nH]c(C3CCCC3)nc2n(C)c1=O` the figure was 36.3%. As for `CCNC(=O)COC(=O)c1cc(-c2ccc(OC)cc2)nc2ccccc12`, the AC50 was 11200 nM (active). As for `N=C(N)C(N=Nc1ccccc1)C(=N)N` (stereo not given), the “activity, negative = inhibition” value was -2.71% [at 11.4 µM]. `Cc1cc([N+](=O)[O-])ccc1-c1ccc(C2Nc3ccccc3C(=O)N2O)o1` (stereo not given): the AC50 was 4470 nM (active). Same read-out and setting: with `Cc1cccc(NC(=S)Nc2ccc(Br)cc2)c1` the figure was 708 nM (active).
